From PubChem BioAssay AID651946 (Broad Institute, 2012)
Potency and affinity values are given separately. Calls of active or inactive are those of the source.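 Rule for the calls: active = toxic compound whose fitted half-effect dose of signal loss is at most twice its top tested dose; inconclusive = flat fit losing 30 to 70% signal, or poor fit; inactive = the rest.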

Assay: cytotoxicity in HeLa cells, dose response, cytotoxicity control, cell-based, plate reader, dry powder (AID 651946)

SMILES | outcome
Fc1ccc(-c2nnc(SCc3cn(Cc4ccccc4)nn3)o2)cc1 | inactive
Cc1ccc(CSc2nnc(-c3ccccc3)o2)cc1 | inactive
FC(F)(F)c1ccc(CSc2nnc(-c3ccccc3)o2)cc1 | inactive
c1ccc(CSc2nnc(C3CCCC3)o2)cc1 | inactive
Brc1cccc(-c2nnc(SCc3ccccn3)o2)c1 | inactive
Fc1ccc(Cn2cc(CSc3nnc(-c4ccc(F)cc4)o3)nn2)cc1 | inactive
c1ccc(-c2nnc(SCc3ccccn3)o2)cc1 | inactive
FC(F)(F)Oc1ccc(-c2nnc(SCc3ccccc3)o2)cc1 | inactive
c1ccc(Cn2cc(CSc3nnc(C4CCCC4)o3)nn2)cc1 | inactive
Fc1ccc(CSc2nnc(-c3ccccc3)o2)cc1 | inactive
FC(F)(F)c1ccccc1-c1nnc(SCc2ccccc2)o1 | inactive
COc1ccccc1-c1nnc(SCc2ccccc2)o1 | inactive
Fc1cccc(CSc2nnc(-c3ccccc3)o2)c1 | inactive
CS(=O)(=O)c1ccccc1-c1nnc(SCc2ccccc2)o1 | inactive
Fc1ccc(Cn2cc(CSc3nnc(C4CCCC4)o3)nn2)cc1 | inactive
CS(=O)(=O)c1ccccc1CSc1nnc(-c2ccccc2)o1 | inactive
FC(F)(F)Oc1cccc(CSc2nnc(-c3ccccc3)o2)c1 | inactive
c1ccc(CNc2nnc(-c3ccccc3)o2)cc1 | inactive
COc1cccc(CSc2nnc(-c3ccccc3)o2)c1 | inactive

SMILES | outcome
Fc1ccccc1CSc1nnc(-c2ccccc2)o1 | inactive
Cc1cccc(CSc2nnc(-c3ccccc3)o2)c1 | inactive
FC(F)(F)CNCCSc1nnc(-c2ccccc2)o1 | inactive
N#Cc1ccc(-c2nnc(SCc3ccccc3)o2)cc1 | inactive
Fc1ccccc1-c1nnc(SCc2ccccc2)o1 | inactive
c1ccc(-n2cc(CSc3nnc(C4CCCC4)o3)nn2)cc1 | inactive
COc1ccc(-c2nnc(SCc3ccccc3)o2)cc1 | inactive
c1ccc(CSc2nnc(-c3ccc(-c4ccccc4)cc3)o2)cc1 | inactive
c1ccc(CSc2nnc(Cc3ccccc3)o2)cc1 | inactive
c1ccc(CSc2nnc(C3CCCCC3)o2)cc1 | inactive
FC(F)(F)c1cccc(-c2nnc(SCc3ccccc3)o2)c1 | inactive
Cc1cccc(-c2nnc(SCc3ccccc3)o2)c1 | inactive
Fc1cccc(-c2nnc(SCc3ccccc3)o2)c1 | inactive
c1ccc(CSc2nnc(-c3cccs3)o2)cc1 | inactive
COc1ccc(-c2nnc(SCc3ccc(Cl)cc3)o2)cc1 | inactive
c1ccc(-c2nnc(SCC3CC3)o2)cc1 | inactive
N#Cc1ccc(CSc2nnc(-c3ccccc3)o2)cc1 | inactive
Cc1ccc(-c2nnc(SCc3ccccn3)o2)cc1 | inactive
